From ChEMBL document CHEMBL1961873, “Compounds: GSK PKIS; Assays: Nanosyn kinase panel” (2012)

Tests used:
[1] = system: Tyrosine-protein kinase ABL1 (Homo sapiens), P00519 [T315I]; settings: at 1 µM
[2] = system: Tyrosine-protein kinase ABL1 (Homo sapiens), P00519 [Y253F]; settings: at 0.1 µM
[3] = system: Tyrosine-protein kinase ABL1 (Homo sapiens), P00519 [Y253F]; settings: at 1 µM
[4] = molecular target: Tyrosine-protein kinase ABL1 (Homo sapiens) (UniProt P00519); settings: at 0.1 µM
[5] = molecular target: Tyrosine-protein kinase ABL1 (Homo sapiens) (UniProt P00519); settings: at 1 µM
[6] = molecular target: ALK tyrosine kinase receptor (Homo sapiens) (UniProt Q9UM73); settings: at 0.1 µM
Chain of ALK tyrosine kinase receptor (Homo sapiens) (Q9UM73 19-1620 limits assumed): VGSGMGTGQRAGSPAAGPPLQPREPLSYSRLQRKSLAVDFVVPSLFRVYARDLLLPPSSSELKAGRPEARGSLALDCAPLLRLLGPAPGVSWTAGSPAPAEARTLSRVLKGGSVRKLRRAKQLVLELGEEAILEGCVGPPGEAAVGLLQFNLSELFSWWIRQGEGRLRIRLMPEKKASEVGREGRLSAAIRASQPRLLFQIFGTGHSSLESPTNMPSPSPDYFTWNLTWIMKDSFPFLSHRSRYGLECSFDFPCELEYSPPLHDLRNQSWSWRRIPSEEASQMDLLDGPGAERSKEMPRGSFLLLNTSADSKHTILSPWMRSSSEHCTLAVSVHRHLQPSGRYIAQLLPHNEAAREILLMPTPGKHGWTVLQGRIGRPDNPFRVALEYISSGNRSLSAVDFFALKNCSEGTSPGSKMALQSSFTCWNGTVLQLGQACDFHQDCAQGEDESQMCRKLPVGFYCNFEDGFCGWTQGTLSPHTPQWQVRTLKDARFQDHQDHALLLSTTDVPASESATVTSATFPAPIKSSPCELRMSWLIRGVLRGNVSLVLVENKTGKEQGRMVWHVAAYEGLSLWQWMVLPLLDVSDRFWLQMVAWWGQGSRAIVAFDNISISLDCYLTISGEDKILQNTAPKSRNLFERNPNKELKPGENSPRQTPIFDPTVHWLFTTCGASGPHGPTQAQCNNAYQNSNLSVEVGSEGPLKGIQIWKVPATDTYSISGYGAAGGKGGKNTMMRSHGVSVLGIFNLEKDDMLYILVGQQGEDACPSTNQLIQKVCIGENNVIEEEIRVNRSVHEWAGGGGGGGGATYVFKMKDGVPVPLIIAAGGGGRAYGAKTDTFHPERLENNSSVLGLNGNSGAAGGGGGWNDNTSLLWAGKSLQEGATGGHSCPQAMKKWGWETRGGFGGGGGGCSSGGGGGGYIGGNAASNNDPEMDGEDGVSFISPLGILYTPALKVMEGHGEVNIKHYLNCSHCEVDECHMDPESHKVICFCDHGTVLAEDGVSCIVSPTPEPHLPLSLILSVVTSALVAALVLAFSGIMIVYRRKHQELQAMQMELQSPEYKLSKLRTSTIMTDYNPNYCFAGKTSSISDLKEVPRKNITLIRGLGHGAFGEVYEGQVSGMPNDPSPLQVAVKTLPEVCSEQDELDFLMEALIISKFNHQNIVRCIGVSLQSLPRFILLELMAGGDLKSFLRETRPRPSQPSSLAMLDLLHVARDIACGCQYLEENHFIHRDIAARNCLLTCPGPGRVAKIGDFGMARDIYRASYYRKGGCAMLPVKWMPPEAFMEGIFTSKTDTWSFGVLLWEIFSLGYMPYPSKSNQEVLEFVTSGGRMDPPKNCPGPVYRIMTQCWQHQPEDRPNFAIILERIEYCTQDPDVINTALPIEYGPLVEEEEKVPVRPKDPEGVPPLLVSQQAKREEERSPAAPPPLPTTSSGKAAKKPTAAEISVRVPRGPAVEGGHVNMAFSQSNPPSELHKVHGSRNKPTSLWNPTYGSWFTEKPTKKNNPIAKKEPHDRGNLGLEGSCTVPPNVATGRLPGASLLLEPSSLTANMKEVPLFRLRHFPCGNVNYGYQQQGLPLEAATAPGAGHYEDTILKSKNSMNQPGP

[7] = molecular target: ALK tyrosine kinase receptor (Homo sapiens) (UniProt Q9UM73); settings: at 1 µM
[8] = molecular target: Tyrosine-protein kinase ABL2 (Homo sapiens) (UniProt P42684); settings: at 0.1 µM
[9] = molecular target: Tyrosine-protein kinase ABL2 (Homo sapiens) (UniProt P42684); settings: at 1 µM
[10] = molecular target: Tyrosine-protein kinase receptor UFO (Homo sapiens) (UniProt P30530); settings: at 0.1 µM
Chain of Tyrosine-protein kinase receptor UFO (Homo sapiens) (P30530 whole entry): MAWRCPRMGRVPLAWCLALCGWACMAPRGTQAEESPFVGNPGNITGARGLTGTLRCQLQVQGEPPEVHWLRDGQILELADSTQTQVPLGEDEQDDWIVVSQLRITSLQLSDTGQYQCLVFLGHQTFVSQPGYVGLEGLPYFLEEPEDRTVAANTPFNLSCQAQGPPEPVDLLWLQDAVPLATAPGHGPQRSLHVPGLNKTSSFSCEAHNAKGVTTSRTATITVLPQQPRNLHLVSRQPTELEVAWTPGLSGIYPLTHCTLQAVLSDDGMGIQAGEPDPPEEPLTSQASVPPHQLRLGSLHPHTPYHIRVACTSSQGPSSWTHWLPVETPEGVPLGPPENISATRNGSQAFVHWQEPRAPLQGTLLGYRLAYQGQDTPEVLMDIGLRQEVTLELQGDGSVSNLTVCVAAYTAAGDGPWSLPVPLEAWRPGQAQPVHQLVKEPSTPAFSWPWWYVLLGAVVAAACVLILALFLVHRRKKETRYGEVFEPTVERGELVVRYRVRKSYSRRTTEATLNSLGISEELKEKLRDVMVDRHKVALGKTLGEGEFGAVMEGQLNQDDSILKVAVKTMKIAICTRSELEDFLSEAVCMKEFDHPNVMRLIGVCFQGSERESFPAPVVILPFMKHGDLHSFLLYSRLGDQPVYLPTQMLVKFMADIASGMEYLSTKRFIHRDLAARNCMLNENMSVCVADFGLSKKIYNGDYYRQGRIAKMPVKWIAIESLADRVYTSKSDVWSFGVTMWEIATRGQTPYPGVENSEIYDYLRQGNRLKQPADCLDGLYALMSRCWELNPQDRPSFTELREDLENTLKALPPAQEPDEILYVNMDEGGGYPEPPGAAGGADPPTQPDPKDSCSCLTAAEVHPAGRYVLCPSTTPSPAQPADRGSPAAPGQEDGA

[11] = molecular target: Tyrosine-protein kinase receptor UFO (Homo sapiens) (UniProt P30530); settings: at 1 µM
[12] = molecular target: Tyrosine-protein kinase Blk (Homo sapiens) (UniProt P51451); settings: at 0.1 µM
Chain of Tyrosine-protein kinase Blk (Homo sapiens) (P51451 2-505 limits assumed): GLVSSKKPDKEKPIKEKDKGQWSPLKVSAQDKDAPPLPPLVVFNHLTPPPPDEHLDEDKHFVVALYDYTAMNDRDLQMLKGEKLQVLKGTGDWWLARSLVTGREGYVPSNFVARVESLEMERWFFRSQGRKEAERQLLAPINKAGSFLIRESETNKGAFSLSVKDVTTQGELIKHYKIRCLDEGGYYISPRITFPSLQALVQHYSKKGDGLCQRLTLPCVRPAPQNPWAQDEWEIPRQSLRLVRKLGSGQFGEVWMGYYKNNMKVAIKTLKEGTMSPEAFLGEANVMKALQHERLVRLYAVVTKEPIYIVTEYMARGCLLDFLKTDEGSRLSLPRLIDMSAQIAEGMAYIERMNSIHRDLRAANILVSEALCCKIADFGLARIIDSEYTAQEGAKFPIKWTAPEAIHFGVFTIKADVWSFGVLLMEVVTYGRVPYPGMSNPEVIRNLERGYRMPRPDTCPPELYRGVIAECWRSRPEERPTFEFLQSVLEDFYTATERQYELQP

[13] = molecular target: Tyrosine-protein kinase Blk (Homo sapiens) (UniProt P51451); settings: at 1 µM
[14] = molecular target: T1, Cytoplasmic tyrosine-protein kinase BMX (Homo sapiens) (UniProt P51813); settings: at 0.1 µM
T1 sequence (whole entry): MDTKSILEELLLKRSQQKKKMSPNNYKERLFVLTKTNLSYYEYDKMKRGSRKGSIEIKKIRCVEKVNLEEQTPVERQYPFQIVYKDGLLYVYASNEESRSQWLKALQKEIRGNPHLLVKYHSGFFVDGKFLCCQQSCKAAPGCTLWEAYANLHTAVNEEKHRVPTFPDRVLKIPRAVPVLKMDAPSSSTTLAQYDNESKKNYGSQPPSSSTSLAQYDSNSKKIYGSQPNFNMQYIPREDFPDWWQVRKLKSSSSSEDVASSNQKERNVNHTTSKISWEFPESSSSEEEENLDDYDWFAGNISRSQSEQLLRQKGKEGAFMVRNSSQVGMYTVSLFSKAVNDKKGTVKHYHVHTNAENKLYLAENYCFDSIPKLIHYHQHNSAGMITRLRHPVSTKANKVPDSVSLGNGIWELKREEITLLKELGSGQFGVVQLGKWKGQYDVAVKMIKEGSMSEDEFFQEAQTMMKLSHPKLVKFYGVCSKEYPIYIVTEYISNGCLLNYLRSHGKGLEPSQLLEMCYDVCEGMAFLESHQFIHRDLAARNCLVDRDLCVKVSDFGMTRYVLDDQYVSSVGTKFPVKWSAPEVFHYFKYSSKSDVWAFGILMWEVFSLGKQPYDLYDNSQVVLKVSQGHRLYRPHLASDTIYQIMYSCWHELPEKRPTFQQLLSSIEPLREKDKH

[15] = molecular target: T1, Cytoplasmic tyrosine-protein kinase BMX (Homo sapiens); settings: at 1 µM
[16] = molecular target: Protein-tyrosine kinase 6 (Homo sapiens) (UniProt Q13882); settings: at 0.1 µM
Chain of Protein-tyrosine kinase 6 (Homo sapiens) (Q13882 whole entry, looked up): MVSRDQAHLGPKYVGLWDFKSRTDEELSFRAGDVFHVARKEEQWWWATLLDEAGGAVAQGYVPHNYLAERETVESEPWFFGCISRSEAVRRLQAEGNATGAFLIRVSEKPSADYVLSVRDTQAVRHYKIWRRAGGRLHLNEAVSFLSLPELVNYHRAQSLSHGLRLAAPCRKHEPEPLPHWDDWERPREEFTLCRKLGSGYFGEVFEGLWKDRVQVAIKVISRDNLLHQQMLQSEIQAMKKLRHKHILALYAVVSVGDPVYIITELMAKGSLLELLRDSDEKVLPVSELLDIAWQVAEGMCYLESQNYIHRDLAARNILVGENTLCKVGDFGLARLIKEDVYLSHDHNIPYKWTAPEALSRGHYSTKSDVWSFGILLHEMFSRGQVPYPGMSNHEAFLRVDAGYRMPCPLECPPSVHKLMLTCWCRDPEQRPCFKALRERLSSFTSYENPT

[17] = molecular target: Protein-tyrosine kinase 6 (Homo sapiens) (UniProt Q13882); settings: at 1 µM
[18] = molecular target: Tyrosine-protein kinase BTK (Homo sapiens) (UniProt Q06187); settings: at 0.1 µM
Chain of Tyrosine-protein kinase BTK (Homo sapiens) (Q06187 whole entry): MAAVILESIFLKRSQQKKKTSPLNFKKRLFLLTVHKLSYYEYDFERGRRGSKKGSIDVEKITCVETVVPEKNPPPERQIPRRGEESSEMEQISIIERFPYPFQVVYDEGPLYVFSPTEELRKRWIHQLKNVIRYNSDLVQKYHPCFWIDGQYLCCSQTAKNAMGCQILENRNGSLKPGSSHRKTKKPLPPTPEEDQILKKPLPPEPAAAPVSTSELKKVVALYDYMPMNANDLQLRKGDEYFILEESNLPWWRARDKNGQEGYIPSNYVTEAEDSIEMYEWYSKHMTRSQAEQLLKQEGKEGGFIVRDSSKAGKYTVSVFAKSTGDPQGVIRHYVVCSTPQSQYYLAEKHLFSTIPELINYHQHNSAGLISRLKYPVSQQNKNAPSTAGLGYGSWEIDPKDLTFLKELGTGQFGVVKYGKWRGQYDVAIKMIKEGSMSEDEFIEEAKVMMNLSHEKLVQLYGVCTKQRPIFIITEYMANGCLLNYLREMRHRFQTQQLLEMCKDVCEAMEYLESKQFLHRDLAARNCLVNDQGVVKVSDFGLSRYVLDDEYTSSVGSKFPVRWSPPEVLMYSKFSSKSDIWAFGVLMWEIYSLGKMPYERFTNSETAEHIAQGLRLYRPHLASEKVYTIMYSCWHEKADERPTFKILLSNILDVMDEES

[19] = molecular target: Tyrosine-protein kinase BTK (Homo sapiens) (UniProt Q06187); settings: at 1 µM
[20] = molecular target: Tyrosine-protein kinase CSK (Homo sapiens) (UniProt P41240); settings: at 0.1 µM;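 also: value given is the averaged percent inhibition of CSK kinase activity, from the GSK PKIS kinase inhibitor set screening panel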
Chain of Tyrosine-protein kinase CSK (Homo sapiens) (P41240 2-450 limits assumed): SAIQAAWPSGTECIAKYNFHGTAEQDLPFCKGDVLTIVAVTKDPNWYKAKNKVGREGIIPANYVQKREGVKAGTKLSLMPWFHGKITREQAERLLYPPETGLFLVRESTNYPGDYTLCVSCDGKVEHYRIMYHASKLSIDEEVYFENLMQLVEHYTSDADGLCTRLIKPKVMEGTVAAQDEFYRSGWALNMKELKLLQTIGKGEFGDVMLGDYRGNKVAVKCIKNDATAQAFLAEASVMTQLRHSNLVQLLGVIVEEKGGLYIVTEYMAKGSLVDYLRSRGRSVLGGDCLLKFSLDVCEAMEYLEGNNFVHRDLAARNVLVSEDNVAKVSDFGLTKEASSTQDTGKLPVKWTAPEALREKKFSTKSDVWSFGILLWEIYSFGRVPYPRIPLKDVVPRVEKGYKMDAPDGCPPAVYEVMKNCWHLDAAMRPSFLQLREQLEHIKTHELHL

Cc1ccc2c(c1)/C(=N/Nc1ccc(S(N)(=O)=O)cc1)C(=O)N2
inhibition [1]: 7.37%
inhibition [2]: -0.42%
inhibition [3]: 7.64%
inhibition [4]: 0.83%
inhibition [5]: 8.09%
inhibition [6]: 0.89%
inhibition [7]: 2.77%
inhibition [8]: 3.63%
inhibition [9]: 12.1%
inhibition [10]: -1.65%
inhibition [11]: 2.86%
inhibition [12]: 0.29%
inhibition [13]: 11.2%
inhibition [14]: 1.94%
inhibition [15]: -0.8%
inhibition [16]: -3.49%
inhibition [17]: -3.16%
inhibition [18]: 0.42%
inhibition [19]: 3.78%
inhibition [20]: -2.97%

NC(=O)c1sc(-n2cnc3ccccc32)cc1OCc1ccccc1Br
inhibition [1]: 4.17%
inhibition [2]: 2.98%
inhibition [3]: 5.62%
inhibition [4]: 4.27%
inhibition [5]: 9.67%
inhibition [6]: 4.26%
inhibition [7]: 6.94%
inhibition [8]: 4.44%
inhibition [9]: 7.23%
inhibition [10]: -6.14%
inhibition [11]: -4.14%
inhibition [12]: 2.16%
inhibition [13]: 3.7%
inhibition [14]: 3.03%
inhibition [15]: 4.96%
inhibition [16]: 1.74%
inhibition [17]: 7.25%
inhibition [18]: -0.65%
inhibition [19]: -0.19%
inhibition [20]: 1.13%

COc1ccc(-c2nn3ncccc3c2-c2ccnc(Nc3cccc(C(F)(F)F)c3)n2)cc1
inhibition [1]: 5.9%
inhibition [2]: 1.53%
inhibition [3]: 5.56%
inhibition [4]: 5.5%
inhibition [5]: 4%
inhibition [6]: 3.3%
inhibition [7]: 5.15%
inhibition [8]: 2.28%
inhibition [9]: 6.55%
inhibition [10]: -4.48%
inhibition [11]: -2.69%
inhibition [12]: 2.61%
inhibition [13]: 7.74%
inhibition [14]: 2.37%
inhibition [15]: -4.27%
inhibition [16]: 2.5%
inhibition [17]: 17.9%
inhibition [18]: 0.09%
inhibition [19]: 1.7%
inhibition [20]: 2.1%

ON=C1CCc2cc(-c3nc(C4CCNCC4)[nH]c3-c3ccncc3)ccc21
inhibition [1]: 1.59%
inhibition [2]: 0.98%
inhibition [3]: 1.65%
inhibition [4]: 1.37%
inhibition [5]: 4.12%
inhibition [6]: 2.45%
inhibition [7]: 4.92%
inhibition [8]: 2.12%
inhibition [9]: 6.46%
inhibition [10]: -1.8%
inhibition [11]: 2.54%
inhibition [12]: 0.32%
inhibition [13]: 2.67%
inhibition [14]: 1.43%
inhibition [15]: -1.75%
inhibition [16]: -0.84%
inhibition [17]: -2.02%
inhibition [18]: -1.11%
inhibition [19]: 3.08%
inhibition [20]: -4.87%

COc1ccc2ncnc(Nc3ccc(OCc4ccccc4)cc3)c2c1
inhibition [1]: 3.21%
inhibition [2]: 2.03%
inhibition [3]: 1.02%
inhibition [4]: 1.65%
inhibition [5]: 4.79%
inhibition [6]: 0.66%
inhibition [7]: 0.87%
inhibition [8]: 2.72%
inhibition [9]: 4.53%
inhibition [10]: -3.58%
inhibition [11]: -5.04%
inhibition [12]: 2.17%
inhibition [13]: 6.3%
inhibition [14]: 2.68%
inhibition [15]: 2.81%
inhibition [16]: 0.54%
inhibition [17]: 9.39%
inhibition [18]: -0.01%
inhibition [19]: 1.33%
inhibition [20]: 2.5%

N#Cc1cccc(Nc2nccc(-c3cnn4ncccc34)n2)c1
inhibition [1]: 34.2%
inhibition [2]: 12.6%
inhibition [3]: 49.8%
inhibition [4]: 13.6%
inhibition [5]: 47.5%
inhibition [6]: 4.04%
inhibition [7]: 18.7%
inhibition [8]: 11.9%
inhibition [9]: 44.3%
inhibition [10]: -0.03%
inhibition [11]: 33.8%
inhibition [12]: 5.38%
inhibition [13]: 26.5%
inhibition [14]: 4.87%
inhibition [15]: 39.7%
inhibition [16]: 5.32%
inhibition [17]: 23.5%
inhibition [18]: 2.23%
inhibition [19]: 5.13%
inhibition [20]: 5.02%

N#Cc1c(NC(=O)c2ccccc2F)sc2c1CCCC2
inhibition [1]: 0.12%
inhibition [2]: -0.24%
inhibition [3]: 0.05%
inhibition [4]: 0.07%
inhibition [5]: 1.47%
inhibition [6]: -1.14%
inhibition [7]: 1.02%
inhibition [8]: -0.22%
inhibition [9]: 1.82%
inhibition [10]: 1.78%
inhibition [11]: 2.38%
inhibition [12]: -0.71%
inhibition [13]: 0.42%
inhibition [14]: -1.17%
inhibition [15]: -1.62%
inhibition [16]: 0.56%
inhibition [17]: -1.93%
inhibition [18]: 0.32%
inhibition [19]: -0.23%
inhibition [20]: -1.65%

COc1cc(Nc2nccc(-c3cnn4ncccc34)n2)cc(OC)c1
inhibition [1]: 40.3%
inhibition [2]: 13.7%
inhibition [3]: 59.6%
inhibition [4]: 9.67%
inhibition [5]: 62.7%
inhibition [6]: 5.68%
inhibition [7]: 44.8%
inhibition [8]: 10.5%
inhibition [9]: 69.6%
inhibition [10]: 2%
inhibition [11]: 20.7%
inhibition [12]: 2%
inhibition [13]: 24.8%
inhibition [14]: 7.04%
inhibition [15]: 31.3%
inhibition [16]: 0.23%
inhibition [17]: 17.6%
inhibition [18]: 1.94%
inhibition [19]: 11.3%
inhibition [20]: 2.91%

O=C1Nc2ccc(-c3cccnc3)cc2C1=Cc1cc(Br)c(O)c(Br)c1
inhibition [1]: 2.94%
inhibition [2]: 5.16%
inhibition [3]: 7.7%
inhibition [4]: 3.97%
inhibition [5]: 8.78%
inhibition [6]: 4.13%
inhibition [7]: 9.22%
inhibition [8]: 3.5%
inhibition [9]: 5.72%
inhibition [10]: -3.55%
inhibition [11]: -2.44%
inhibition [12]: 2.77%
inhibition [13]: 10.8%
inhibition [14]: -2.3%
inhibition [15]: 4.31%
inhibition [16]: 4.36%
inhibition [17]: 10.7%
inhibition [18]: 0.22%
inhibition [19]: 1.61%
inhibition [20]: 4.14%

Cc1ccc(C(=O)NC2CC2)cc1-c1ccc2[nH]ncc2c1
inhibition [1]: 2.89%
inhibition [2]: -1.37%
inhibition [3]: 0.48%
inhibition [4]: -0.56%
inhibition [5]: 0.77%
inhibition [6]: -1.6%
inhibition [7]: -1.66%
inhibition [8]: -1.18%
inhibition [9]: 0.73%
inhibition [10]: 3.54%
inhibition [11]: 6.55%
inhibition [12]: -1.8%
inhibition [13]: -1.6%
inhibition [14]: -2.64%
inhibition [15]: -6.39%
inhibition [16]: -2.14%
inhibition [17]: -3.93%
inhibition [18]: 0.06%
inhibition [19]: -1.33%

CN(C)CCCn1c(-c2nonc2N)nc2cnccc21
inhibition [1]: 1.3%
inhibition [2]: 2.05%
inhibition [3]: 4.68%
inhibition [4]: 2.69%
inhibition [5]: 4.71%
inhibition [6]: 2.82%
inhibition [7]: 4.63%
inhibition [8]: 3.56%
inhibition [9]: -5.79%
inhibition [10]: -7.29%
inhibition [11]: -8.31%
inhibition [12]: 1.44%
inhibition [13]: 3.44%
inhibition [14]: 3.45%
inhibition [15]: 3.08%
inhibition [16]: 0.2%
inhibition [17]: 3.36%
inhibition [18]: 0.72%
inhibition [19]: 0.12%
inhibition [20]: 1.79%

CN1CCN(C(=O)c2ccc(NC(=O)Nc3ccc(N(C)c4ccnc(Nc5ccc(CS(C)(=O)=O)cc5)n4)cc3)cc2)CC1
inhibition [1]: 61.5%
inhibition [2]: 8.21%
inhibition [3]: 48.1%
inhibition [4]: 9.79%
inhibition [5]: 43.9%
inhibition [6]: 1.71%
inhibition [7]: 10.3%
inhibition [8]: 21.9%
inhibition [9]: 56.5%
inhibition [10]: -3.75%
inhibition [11]: 11.9%
inhibition [12]: 2.76%
inhibition [13]: 24.4%
inhibition [14]: 19.1%
inhibition [15]: 68%
inhibition [16]: -1.96%
inhibition [17]: 13.5%
inhibition [18]: 1.59%
inhibition [19]: 16%
inhibition [20]: -1.19%

NS(=O)(=O)c1ccc(-c2cc3ccncc3cc2OCc2ccccc2)cc1
inhibition [1]: 3.49%
inhibition [2]: 5.3%
inhibition [3]: 3.98%
inhibition [4]: 3.52%
inhibition [5]: 7.38%
inhibition [6]: 4.77%
inhibition [7]: 15.5%
inhibition [8]: 3.51%
inhibition [9]: 6.27%
inhibition [10]: -5.69%
inhibition [11]: -1.13%
inhibition [12]: 2.2%
inhibition [13]: 3.91%
inhibition [14]: 4.23%
inhibition [15]: 4.75%
inhibition [16]: 2.61%
inhibition [17]: 5.54%
inhibition [18]: 0.49%
inhibition [19]: -0.08%
inhibition [20]: 4.58%
